# Measured values: the supplement of paper PMC6897291
# Key:
# U-2932 = experiment: growth inhibition by drug plus 177Lu-lilotomab satetraxetan (1 - RLU/untreated control) (fraction); higher = stronger inhibition; details: 177Lu-lilotomab satetraxetan 1 ug/ml
# Procedure, shortened: (§1)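 Compound doses on the pre-printed Selleck Cambridge Cancer Compound library plates were 10/100 nM for RIVA cells and 10/1,000 nM for U-2932 cells, seeded at 3,000 cells/well. Before seeding, cells were washed after 18 h with or without a radiolabelled anti-CD37 antibody conjugate (~600 MBq/mg; 0.5 µg/ml RIVA, 1 µg/ml U-2932). Growth inhibition was derived from RealTime-Glo luminescence relative to untreated no-drug control wells. Readings were taken daily starting on day 3, each after 1 h at 37°C, and each well's RLU was divided by the mean of 48 such wells per plate and subtracted from 1.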
# RIVA [1] = experiment: growth inhibition by drug alone (1 - RLU/untreated control) (fraction); higher = stronger inhibition; details: 177Lu-lilotomab satetraxetan 0 ug/ml
# Procedure, shortened: as §1
# RIVA [2] = experiment: growth inhibition by drug plus 177Lu-lilotomab satetraxetan (1 - RLU/untreated control) (fraction); higher = stronger inhibition; details: 177Lu-lilotomab satetraxetan 0.5 ug/ml
# Procedure, shortened: as §1
Compound,"growth inhibition by drug plus 177Lu-lilotomab satetraxetan (U-2932; 10 nM, time (day): 3)","growth inhibition by drug plus 177Lu-lilotomab satetraxetan (U-2932; 10 nM, time (day): 4)","growth inhibition by drug plus 177Lu-lilotomab satetraxetan (U-2932; 10 nM, time (day): 5)","growth inhibition by drug plus 177Lu-lilotomab satetraxetan (U-2932; 10 nM, time (day): 6)","growth inhibition by drug plus 177Lu-lilotomab satetraxetan (U-2932; 1000 nM, time (day): 3)","growth inhibition by drug plus 177Lu-lilotomab satetraxetan (U-2932; 1000 nM, time (day): 4)","growth inhibition by drug plus 177Lu-lilotomab satetraxetan (U-2932; 1000 nM, time (day): 5)","growth inhibition by drug plus 177Lu-lilotomab satetraxetan (U-2932; 1000 nM, time (day): 6)","growth inhibition by drug alone (RIVA [1]; 10 nM, time (day): 3)","growth inhibition by drug alone (RIVA [1]; 10 nM, time (day): 4)","growth inhibition by drug alone (RIVA [1]; 10 nM, time (day): 5)","growth inhibition by drug alone (RIVA [1]; 10 nM, time (day): 6)","growth inhibition by drug alone (RIVA [1]; 100 nM, time (day): 3)","growth inhibition by drug alone (RIVA [1]; 100 nM, time (day): 4)","growth inhibition by drug alone (RIVA [1]; 100 nM, time (day): 5)","growth inhibition by drug alone (RIVA [1]; 100 nM, time (day): 6)","growth inhibition by drug plus 177Lu-lilotomab satetraxetan (RIVA [2]; 10 nM, time (day): 3)","growth inhibition by drug plus 177Lu-lilotomab satetraxetan (RIVA [2]; 10 nM, time (day): 4)","growth inhibition by drug plus 177Lu-lilotomab satetraxetan (RIVA [2]; 10 nM, time (day): 5)","growth inhibition by drug plus 177Lu-lilotomab satetraxetan (RIVA [2]; 10 nM, time (day): 6)","growth inhibition by drug plus 177Lu-lilotomab satetraxetan (RIVA [2]; 100 nM, time (day): 3)","growth inhibition by drug plus 177Lu-lilotomab satetraxetan (RIVA [2]; 100 nM, time (day): 4)","growth inhibition by drug plus 177Lu-lilotomab satetraxetan (RIVA [2]; 100 nM, time (day): 5)","growth inhibition by drug plus 177Lu-lilotomab satetraxetan (RIVA [2]; 100 nM, time (day): 6)"
C=C1C[C@@H]2[C@H](CC[C@]3(C)C(=O)CC[C@@H]23)[C@@]2(C)C=CC(=O)C=C12 [Exemestane],0.052,0.106,0.138,0.169,-0.0113,0.0549,0.0989,0.179,–,–,–,–,–,–,–,–,–,–,–,–,–,–,–,–
C[C@]12CCC(=O)C(O)=C1CC[C@@H]1[C@@H]2CC[C@]2(C)C(=O)CC[C@@H]12 [Formestane],-0.06,-0.00612,0.0406,0.141,-0.0681,-0.018,0.0247,0.18,-0.227,-0.249,-0.286,-0.391,-0.322,-0.306,-0.36,-0.445,–,–,–,–,–,–,–,–
N[C@@H](Cc1ccc(N(CCCl)CCCl)cc1)C(=O)O [Melphalan],0.0197,0.0283,0.0541,0.143,0.00364,0.0898,0.0598,0.0846,–,–,–,–,–,–,–,–,–,–,–,–,–,–,–,–
O=C(O)c1nn(Cc2ccc(Cl)cc2Cl)c2ccccc12 [Lonidamine],0.0325,0.0863,0.132,0.173,0.0882,0.147,0.167,0.244,–,–,–,–,–,–,–,–,0.616,0.624,0.644,0.656,0.309,0.446,0.459,0.45
CN(C)CCN(C)CCc1ccc(Cl)c(Cl)c1,-0.0419,-0.0108,-0.00129,0.0756,-0.131,-0.0418,-0.0272,-0.0418,–,–,–,–,–,–,–,–,–,–,–,–,–,–,–,–
O=C(Oc1ccc([N+](=O)[O-])cc1)N1CCC(C(O)(c2ccc3c(c2)OCO3)c2ccc3c(c2)OCO3)CC1,-0.0245,0.00325,0.0178,0.11,-0.0484,0.0258,0.0163,0.077,–,–,–,–,–,–,–,–,0.375,0.498,0.518,0.517,0.429,0.517,0.523,0.501
Cc1ccccc1-n1c(Cn2cnc3c(N)ncnc32)nc2cccc(C)c2c1=O,-0.00529,0.0455,0.107,0.209,0.0591,0.0697,0.0914,0.26,–,–,–,–,–,–,–,–,–,–,–,–,–,–,–,–
CC(C)[C@]12O[C@H]1[C@@H]1O[C@]13[C@]1(O[C@H]1C[C@H]1C4=C(CC[C@@]13C)C(=O)OC4)[C@@H]2O [Triptolide],0.468,0.657,0.744,0.774,0.965,0.976,0.981,0.986,0.376,0.671,0.753,0.792,0.907,0.934,0.957,0.967,–,–,–,–,–,–,–,–
